# Source: PubChem BioAssay (several laboratories)
# A selection: hits, their analogues and other compounds. The true share with any hit is near 4.5%.
# NR3A LBD binder: NR3A (human) ligand-binding domain modulation; Tm shift relative to glycine control, % at 25 µM; NR3A LBD differential scanning fluorimetry, Tm shift; 0% = protein alone, 100% = glycine-bound protein; 340,000 tested, 2.5% active; AID 1259313;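 active means melting temperature shift of at least 10% of the positive control shift, at one fixed dose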
# Rpn11 block: blocks the human proteasome subunit Rpn11; 360,000 tested, 0.59% active; human 26S proteasome, Ub4-pepOG fluorescence polarization; 20S core pre-blocked with epoxomicin; inhibition, % at 20 µM; O00487; AID 588493;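 active means inhibition at 20 µM, scaled to each plate's controls, above about 33%, limit read from the data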
# TPT1 inhibitor: C. albicans TPT1 enzyme inhibition. inhibition, % at 5 µM. recombinant caTPT1, FP RNA substrate dephosphorylation. 300,000 tested, 0.81% active;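 active means inhibition above the mean of all tested compounds plus 3 SD, set per screening campaign, cut at about 24% in these data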;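 further: plate controls were DMSO alone for no effect and ferristatin control at 100 nM for full effect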
# ZTA DNA inh: blocks Epstein-Barr virus ZTA, an EBNA-1 counter-screen | P03206 | ZTA-DNA binding, fluorescence polarization | inhibition, % at 11 µM | 320,000 tested, 0.15% active | AID 2234; in the data active means inhibition above about 33%
# dFosB act: enhances mouse delta FosB homodimer DNA binding | P13346 | purified delta FosB, TAMRA-CDK5 oligo fluorescence polarization; percent of positive-control signal above neutral wells | activation, % at 25 µM | 340,000 tested, 0.99% active;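 active means mean activation above about 17%, with every replicate also reaching it, limit read from the data, passing the limit was not always enough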
# Target sequence (P13346 whole entry, looked up): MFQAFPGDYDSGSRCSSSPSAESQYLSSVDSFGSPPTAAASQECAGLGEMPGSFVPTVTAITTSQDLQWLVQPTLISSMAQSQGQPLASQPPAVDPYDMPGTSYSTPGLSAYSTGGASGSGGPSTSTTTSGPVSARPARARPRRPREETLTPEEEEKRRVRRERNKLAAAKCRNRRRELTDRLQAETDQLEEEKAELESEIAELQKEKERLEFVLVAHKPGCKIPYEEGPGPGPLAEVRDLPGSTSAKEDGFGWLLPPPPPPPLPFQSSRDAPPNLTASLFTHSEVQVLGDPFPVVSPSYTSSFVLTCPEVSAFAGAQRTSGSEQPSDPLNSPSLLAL
# EBNA-1 inhibitor: blocks EBNA-1 binding to DNA; inhibition, % at 14.8 µM; EBNA-1 DNA binding, fluorescence polarization; 300,000 tested, 0.34% active; in the data active means inhibition above about 28%
# caTPT1 confirm: confirmation of Candida albicans TPT1 inhibitors | inhibition, % at 5 µM | shares compounds with TPT1 inhibitor | AID 2149 | 2,400 tested, 74% active | recombinant caTPT1, fluorescence polarization, RNase T1 coupled;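 active means inhibition above the primary screen limit, the mean inhibition of all tested compounds plus 3 SD, cut at about 25% in these data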
# RNase T1 counter: counter-screen for TPT1 inhibitors: inhibitors of Aspergillus oryzae RNase T1. shares compounds with TPT1 inhibitor. RNase T1 cleavage, fluorescence polarization, 1536-well. inhibition, % at 5 µM. 2,400 tested, 83% active;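 active means inhibition above the solvent-only control well mean plus 3 SD, limit set per screening run, cut at about 23% in these data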;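 further: plate controls were DMSO wells with enzyme for no effect and wells without RNase T1 for full effect; inhibitors block cleavage so intact labeled substrate keeps polarization high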
# An asterisk follows results filed as active; x = no result shown.
SMILES,NR3A LBD binder,Rpn11 block,TPT1 inhibitor,ZTA DNA inh,dFosB act,EBNA-1 inhibitor,caTPT1 confirm,RNase T1 counter
CCOC(=O)C1C(=O)NC(SCC(=O)OC)=C(C#N)C1c1ccccc1OCC (stereo unspecified),1,-2,2,-20,-11,-15,x,x
CCn1nc(C)c(CNCc2cn[nH]c2-c2cc3ccccc3o2)c1C,-3,-1,1,-4,-2,7,x,x
CC1C/C(=C/c2cccs2)C(=O)/C(=C/c2cccs2)C1 (stereo unspecified),-11,36,26*,-2,1,-4,10,14
O=C(Nc1cccn2nc(COCCO)nc12)C(c1ccccc1)c1ccccc1,x,-3,x,x,x,x,x,x
COc1ccc(-c2cc(C(F)(F)F)c3c(n2)sc2c(O)cc(=O)[nH]c23)c(OC)c1,6,x,69*,-18,-14,-12,82*,85*
COc1cccc(CCC(=O)N2CCC(n3nccc3NC(=O)CC(C)C)CC2)c1,-1,-2,-3,-7,-8,1,x,x
Cc1cccc(NC(=O)c2ccc(F)c(S(=O)(=O)NCc3ccco3)c2)c1,-3,-14,-4,-8,-15,-6,x,x
Cc1ccc(-c2cc(-c3ccco3)c3c(N)c(C(=O)NN)oc3n2)cc1,-4,18,72*,-13,-19,1,35*,43*
O=C(NCc1ccc(Cl)cc1)c1cccc(NC2=NC3CS(=O)(=O)CC3S2)c1 (stereo unspecified),1,1,-2,2,2,-4,x,x
Cc1ccc(C2C3=C(CCCC3=O)OC3=C2C(=O)CCC3)cc1,-3,-1,54*,7,-1,-2,8,10
CCn1c(/C=C/c2c(C)[nH]c3ccccc23)nc2ccccc2c1=O,-1,x,38*,14,-14,4,59*,71*
O=C1c2ccccc2S(=O)(=O)c2cc(N3CCC4(CC3)OCCO4)ccc21,1,x,30*,-3,x,-6,45*,56*
COc1cc(NC(=O)c2ccccc2)c(OC)cc1Cl,-1,8,-3,6,2,5,x,x
CN(C)c1ccc(/C=C2\CCC/C(=C\c3ccccc3)C2=O)cc1,1,x,104*,2,-6,-3,111*,109*
CCOC(=O)/C(C#N)=C1/C=CN(c2ccc(C)cc2)C=N1,1,0,1,-1,4,8,x,x
Cc1ccc(OCCC(=O)OCC(=O)c2c(N)n(C)c(=O)n(C)c2=O)cc1,-1,3,3,0,-5,-11,x,x
COc1ccc(OC)c(S(=O)(=O)Nc2ccc(C(N)=O)cc2)c1,2,0,-1,8,-6,-4,x,x
Cn1cccc1/C=C1\CCC/C(=C\c2cccn2C)C1=O,4,x,192*,-9,-4,-8,194*,171*
COc1ccccc1-c1ccc(/C=C2\C=CC(=O)O2)o1,-1,x,114*,12,-14,-8,117*,113*
CN1CCc2c(sc3nc(SCC(N)=O)n(-c4ccc(Cl)cc4)c(=O)c23)C1,0,81*,86*,-3,-2,-5,64*,78*
COc1ccc(C)cc1NC(=S)N1CCN(S(C)(=O)=O)CC1,0,-6,-1,-1,-8,4,x,x
COc1cc([C@@H]2[C@H]3CNCC=C3C(C#N)=C(N)C2(C#N)C#N)ccc1OC(C)C,-16,x,34*,-16,2,-5,24*,36*
COc1cc(OC)c(CN2CCc3c([nH]c4ccccc34)C2)cc1Br,-4,x,48*,12,-4,-7,6,7
COc1ccc(NC(=O)[C@@H]2[C@@H]3C(=O)N(C4CCCCC4)C(=O)[C@@H]3C3c4ccccc4C=CN32)cc1 (stereo partly specified),-10,31,43*,-5,-3,-11,50*,54*
CCOP(=O)(c1ccccc1)C(O)c1ccc([N+](=O)[O-])cc1 (stereo unspecified),-1,-2,-2,8,-2,4,x,x
CC(=O)c1ccc(Nc2ccc([N+](=O)[O-])c3nonc23)cc1,-1,26,30*,6,1,4,37*,52*
